# “And” between values parts separate entries of the source, which are not always exact repeats. Identical values can stand only once. Records with an inconclusive call do not appear. Values without a mark were called inactive. Calls follow the shape of the dose curve; as a rule, active = well fitted curve in the direction sought with a large enough effect; inconclusive = small, poorly fitted or top-dose-only effect, or another doubt; inactive = no such curve, though single readings can be large or run the other way.
# Test: qHTS Assay for Identifying Gametocytocidal Compounds (AID 743244);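 also: actives lower the fluorescent signal which means gametocytes are killed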
# Conditions: P. falciparum 3D7 stage III-V gametocytes, alamarBlue, 72 h; max response: hits give low values
# Outline: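 Late gametocytes (III–V), P. falciparum 3D7; 72 h drug, then 24 h alamarBlue; resazurin reduction read by fluorescence.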
# % is scaled to controls: 0 for no effect and ±100 for the full control effect.
row,Compound,max response
1,O=S(=O)(O)c1ccc2nc(-c3ccccc3)[nH]c2c1,9.66%
2,O=C(O)[C@@H](O)[C@H](O)[C@H](O)[C@@H](O)C(=O)O,9.57%
3,CN(C(=O)C(Cl)Cl)c1ccc(OC(=O)c2ccco2)cc1,8.61%
4,C[C@@H](O[C@H]1OCCN(Cc2n[nH]c(=O)[nH]2)[C@H]1c1ccc(F)cc1)c1cc(C(F)(F)F)cc(C(F)(F)F)c1,16.6%
5,CC(=O)OCC(=O)[C@@]1(O)[C@H](OC(C)=O)C[C@H]2[C@@H]3CCC4=CC(=O)C=C[C@]4(C)[C@@]3(F)[C@@H](O)C[C@@]21C,-5.18%
6,O=C(Nc1ccc(S(=O)(=O)N2CCOCC2)cc1)c1cc(Cl)ccc1NS(=O)(=O)c1ccc(Cl)s1,15.3%
7,Nc1c[n+](N2CCOCC2)no1,2.15%
8,CCOC(=O)C1=C(C)NC(C)=C(C(=O)OCC)C1c1ccccc1/C=C/C(=O)OC(C)(C)C,4.06%
9,COc1cc(NS(=O)(=O)c2ccc(N)cc2)nc(C)n1,34.9%
10,CC(=O)Nc1ccc(S(=O)(=O)Nc2cc(C)on2)cc1,3.06%
11,CCC(C(=O)NC(=O)NC(C)=O)c1ccccc1 (stereo not drawn),-11.8%
12,c1ccc(C(O[C@H]2CCCN(CCc3ccc4c(c3)OCO4)C2)c2ccccc2)cc1,-6.18%
13,CCC[C@H](N[C@@H](C)C(=O)N1[C@H](C(=O)O)C[C@@H]2CCCC[C@@H]21)C(=O)OCC,-14.5%
14,Nc1nnnn1-c1ccccc1,2.05%
15,CC(=O)OCC[N+](C)(C)C,0.348%
16,Cc1ccccc1C(=O)N1CC/C(=N\OS(=O)(=O)O)c2ccc(Cl)cc21,0.506%
17,C=CCOc1cc(Cl)ccc1C(=O)NCCN(CC)CC,9.51%
18,O=C(O)/C=C(\CC(=O)O)C(=O)O,8.32%
19,CC(C)OC(=O)c1cc2c(OCC(O)CNC(C)(C)C)cccc2[nH]1 (stereo not drawn),0.786%
20,COc1c(N2C[C@@H]3CCCN[C@@H]3C2)c(F)cc2c(=O)c(C(=O)O)cn(C3CC3)c12,11.5% and 6.91%
21,Cc1ccccc1N1CCN(CCc2nnc3n2CCCC3)CC1,-15.7%
22,CN=C(N)NC(=O)Nc1c(C)cccc1C,9.51%
23,O=C(O)CCC(=O)OC[C@@H](NC(=O)C(Cl)Cl)[C@H](O)c1ccc([N+](=O)[O-])cc1,-4.91%
